# Compounds with a hit are over-represented: about 3.3% of the library has one in this group of screens.
# USP1 inh: Inhibitors of USP1/UAF1: Primary Screen | actives 0.23% (n = 390,000) | recombinant USP1/UAF1, Ub-Rhodamine cleavage fluorescence | AID 743255, 2014 | Potency, µM (highest dose often 57.1 µM), without a hit: at the highest dose activity change, negative = inhibition, hits mostly inhibitors | Ubiquitin carboxyl-terminal hydrolase 1 (Homo sapiens), O94782; also: potency is read from the fitted curve at half-maximal effect; nearly all actives have a fitted effect of over 60% in size
#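 High-throughput fluorogenic screen: 1nM USP1/UAF1 complex, Ub-Rho substrate 150nM final, 50mM HEPES pH 7.8 with 0.5mM EDTA, 0.1 mg/ml BSA, 1mM TCEP and 0.01% Tween-20.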
# USP2a inh: qHTS Assay for Inhibitors of Ubiquitin-specific Protease USP2a Using CHOP2 as the Reporter. Ubiquitin carboxyl-terminal hydrolase 2 (Homo sapiens), O75604. USP2 core, Ub-CHOP2 coupled fluorogenic reporter, 485/531. Potency, µM (doses to about 38.3 µM), inactives show at the top dose activity change, negative = inhibition, hits mostly inhibitors. actives 0.01% (n = 330,000). AID 463254, 2010;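 also: potency is read from the fitted curve at half-maximal effect; plate controls were DMSO wells for no effect and full inhibition by NEM control for full effect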
#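 USP2 core (10nM final) preincubated 30min RT with compound in 20mM Tris-HCl pH 8.0, 2mM CaCl2, 2mM beta-mercaptoethanol, 0.05% CHAPS; 25nM Ub-CHOP2 plus 25nM reporter substrate added, fluorescence (Ex485/Em531) read after 60min.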
# PLK1 PBD inh: qHTS for Inhibitors of PLK1-PDB (polo-like kinase 1 - polo-box domain): Primary Screen. Potency, µM, for the others: max response, negative = inhibition, actives largely listed as inhibitors. actives 2.8% (n = 360,000). Serine/threonine-protein kinase PLK1 (Homo sapiens), P53350. Plk1 PBD binding of FITC phosphopeptide, fluorescence polarization. AID 720504, 2013; also: potency is read from the fitted curve at half-maximal effect; series mostly up to about 57 µM; nearly all actives have a fitted effect of over 65% in size
# Target sequence (P53350 whole entry, looked up, the tested form may be a part): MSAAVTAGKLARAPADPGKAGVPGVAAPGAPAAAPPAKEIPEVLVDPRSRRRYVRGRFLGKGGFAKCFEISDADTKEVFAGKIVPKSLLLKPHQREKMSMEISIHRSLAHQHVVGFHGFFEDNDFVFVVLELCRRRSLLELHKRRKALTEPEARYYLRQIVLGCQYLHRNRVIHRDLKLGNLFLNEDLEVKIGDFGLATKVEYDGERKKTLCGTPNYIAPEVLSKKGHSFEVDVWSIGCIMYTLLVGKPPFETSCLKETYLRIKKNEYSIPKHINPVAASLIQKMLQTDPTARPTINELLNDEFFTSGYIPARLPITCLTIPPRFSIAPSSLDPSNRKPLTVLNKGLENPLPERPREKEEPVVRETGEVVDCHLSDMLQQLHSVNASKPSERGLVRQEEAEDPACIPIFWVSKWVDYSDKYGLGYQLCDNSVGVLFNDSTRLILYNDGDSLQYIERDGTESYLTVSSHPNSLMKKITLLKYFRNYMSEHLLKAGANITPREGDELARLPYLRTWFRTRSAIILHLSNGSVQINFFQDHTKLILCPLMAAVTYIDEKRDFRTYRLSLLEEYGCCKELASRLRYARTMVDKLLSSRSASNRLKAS
# PI5P4Ka inh: qHTS for Inhibitors of phosphatidylinositol 5-phosphate 4-kinase (PI5P4K); actives 1.2% (n = 330,000); PI5P4Kalpha enzyme, ADP-Glo luminescence, 60 min; hits give low values; max response, %; active = max response of -50% or lower; inconclusive = between -30% and -50%; inactive = -30% or higher; also: value at the top dose of about 77 µM
#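 ADP-Glo luminescence end-point after a 60 min room-temperature kinase reaction. PI5P4Kalpha and substrate in HEPES pH 7.4 buffer with EGTA, 0.1% CHAPS and 5% DMSO; ATP at 5 microM final.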
# WRN inhibitor: qHTS for Inhibitors of WRN Helicase. WRN helicase unwinding, fluorescent forked duplex, kinetic. AID 651768, 2012. Bifunctional 3'-5' exonuclease/ATP-dependent helicase WRN (Homo sapiens), Q14191. actives 0.46% (n = 360,000). Potency, µM (highest dose often 114 µM), without a hit: at the highest dose activity change, negative = inhibition, usual class: inhibitors; also: potency is read from the fitted curve at half-maximal effect; nearly all actives have a fitted effect of over 55% in size
#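 Primary qHTS, 1536-well format. 20 nM WRN + compound, 15 min RT; start with 100 nM forked fluorophore/quencher duplex, 2 mM ATP (final); kinetic read ex 525/em 598 nm.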
# * hit, by the source's call; u = inconclusive; x = no result given; [ ] = remark or other dose. Unless noted, calls follow the shape of the dose curve; as a rule, active = well fitted curve in the direction sought with a large enough effect; inconclusive = small, poorly fitted or top-dose-only effect, or another doubt; inactive = no such curve, though single readings can be large; an effect the other way counts as inactive or inconclusive. Unless noted, % is scaled to controls: 0 for no effect and ±100 for the full control effect.
SMILES,USP1 inh,USP2a inh,PLK1 PBD inh,PI5P4Ka inh,WRN inhibitor
O=C(O)C1CC(=O)N(c2ccc3c(c2)OCCO3)C1 (stereo not given),-20%,3%,3µM*,u,-18%
COC(=O)c1ccc(OCC2c3cc(OC)c(OC)cc3CCN2C(=O)c2ccc(OC)cc2)cc1 (stereo not given),-16%,x,x,x,x
CCOc1ccc(-n2c(C)cc(/C=C3/C(=N)N4C(=NC3=O)SN=C4S(C)(=O)=O)c2C)cc1,u,0%,19µM*,-64*,-13%
COc1ccccc1OCC(=O)NCCSCc1ccccc1Cl,-6%,-3%,27µM*,-6,-31%
COc1ccc(/C=C2/SC(=S)N(CC(=O)O)C2=O)cc1OCc1ccc(Cl)cc1,u,1%,30µM*,-12,56µM*
N#Cc1c(-c2ccccc2)nc(SCC(=O)N(c2ccccc2)c2ccccc2)[nH]c1=O,-26%,-7%,u,u,-15%
COCCCNc1ncnc2sc3c(c12)CCC(C)C3 (stereo not given),1%,4%,-13%,3,-1%
Cc1ccc(/C=N/n2cnc3sc4c(c3c2=O)CCCC4)o1,-19%,-1%,-15%,x,-13%
COc1ccc(CC(=O)NCc2ccc3c(c2)OCO3)cc1,-7%,0%,24µM*,9,-2%
Fc1ccc(C(NCCc2ccc(Cl)cc2)c2nnc(-c3ccccc3Cl)o2)cc1 (stereo not given),-25%,x,x,x,x
Cc1cc(C)cc(S(=O)(=O)c2cnc3ccccc3n2)c1,-19%,-6%,3.8µM*,u,u
O=C(CCN1C(=O)COc2ccccc21)NCc1cccs1,-25%,2%,24µM*,x,-7%
COc1ccc2oc(=O)c(/C(C)=N/Nc3ccccc3)cc2c1,-5%,1%,19µM*,-2,-14%
CC(N=C1NS(=O)(=O)c2ccccc21)c1ccccc1 (stereo not given),-12%,1%,24µM*,u,10%
Cc1cc(NC(=O)C2CCCN(S(=O)(=O)c3cccc4nonc34)C2)ccc1Br (stereo not given),-2%,x,x,x,x
Cc1sc(-n2c(C)cc(/C=N/n3cnnc3)c2C)c(C#N)c1C,-12%,1%,17µM*,x,5%
CC1(C)C(=O)N(CC(=O)Nc2ccc(OC(F)(F)F)cc2)c2ccccc21,-14%,x,x,x,x
O=C(NCCO)c1cc2cc(Cl)cc(Cl)c2oc1=O,-16%,-1%,13µM*,u,-35%[57.1 µM]
Nc1nc2ncc(C(=O)c3cc(Cl)cc(Cl)c3O)cc2s1,-17%,11%,u,-57*,u
Cn1cc(S(=O)(=O)N2CCOCC2)cc1C(=O)Nc1ccc(Cl)c(C(F)(F)F)c1,-22%,x,x,x,x
Oc1ccc(C=Nc2ccc(N3CCOCC3)cc2)c(O)c1,-12%,3%,-19%,-60*,-23%[57.1 µM]
CC(=O)N1C(=O)/C(=C2\SC(=S)N(c3c(C)n(C)n(-c4ccccc4)c3=O)C2=O)c2ccccc21,u,3%,-26%,1,1%
N#CCSc1nnc(SCC#N)s1,-3%,-1%,-13%,-75*,u
COc1ccccc1-n1c(CNC(=O)c2ccco2)nnc1SCC(=O)Nc1cc(C)ccc1C,-2%,-1%,3µM*,u,16%
CCOC(=O)c1c(NC(=O)CSc2nnc(C)c(=O)[nH]2)sc2c1CCCC2,-17%,4%,u,-11,-13%
SMILES,USP1 inh,USP2a inh,PLK1 PBD inh,PI5P4Ka inh,WRN inhibitor
Cc1ccc2[nH]c(O)c(N=Nc3ccccc3[N+](=O)[O-])c2c1,-21%,x,-2%,5,-9%
Cc1c(Cl)cccc1NC(=S)N1CCN(C(=O)c2ccco2)CC1,-10%,0%,-8%,-3,-31%
CCOc1cc(C(N)=O)cc(OCC)c1OCC,-19%,-1%,-2%,0,3%
CCOC(=O)c1cc2c(=O)n3ccccc3nc2n(Cc2ccco2)c1=NC(=O)c1c(F)cccc1Cl,-24%,x,x,x,x
CC(C(=O)OCC(=O)c1ccccc1)N1C(=O)c2ccccc2C1=O (stereo not given),-7%,0%,30µM*,-8,10%
O=C(NC1CCCCCC1)c1ccc2c(c1)sc1nc(-c3ccc(F)cc3)cn12,10%,x,x,x,x
CCOC(=O)c1sc(NC(=O)OC)c(C(=O)OC)c1C,-10%,-1%,0%,-8,5%
Clc1ccc2nc(-c3ccccc3)c(Cc3ccsc3)n2c1,x,x,-24%,-22,-9%
CC(=O)Nc1ccc(NC(=O)C2(c3cccs3)CCOCC2)cc1,-26%,x,x,x,x
O=C(Cn1c(=O)oc2ccccc21)N(Cc1ccccc1)C1CCS(=O)(=O)C1 (stereo not given),-7%,-1%,21µM*,-17,14%
COc1cc(NC(=O)CCn2nc(C)c(S(=O)(=O)N3CCCCC3)c2C)cc(OC)c1OC,-12%,x,x,x,x
CCCOc1cc(N)ccc1C(=O)OCCN(CC)CC,u,0%,-12%,2,2%
O=S(=O)(O)c1cc(O)c2c(O)c(N=Nc3cc(Cl)ccc3O)c(S(=O)(=O)O)cc2c1,u,-13%,24µM*,-76*,45µM*
N#CC(C#N)=C1C=CC=CN1/C(=C\c1ccco1)C(=O)c1ccccc1,-22%,-1%,12µM*,1,18µM*
Cc1ccccc1NC(=O)CN(C)S(=O)(=O)c1cccc2nsnc12,-25%,x,x,x,x
COc1ccc(OC)c(CNC(=O)C2CCN(c3nc4ccccc4nc3C(F)(F)F)CC2)c1,-19%,x,x,x,x
COc1ccc(N2C(=O)C(Cl)=C(Oc3cccc(OC)c3)C2=O)cc1,-13%,1%,1.9µM*,-87*,u
COc1ccc(C2C(C#N)C(C#N)N3CCCN23)cc1 (stereo not given),-3%,1%,-11%,0,-4%
Cc1ccc(-c2nc3ncccc3o2)cc1NC(=O)COc1ccc(C(C)C)cc1,-2%,x,x,x,x
CCOC(=O)Cc1ccc(NC(=O)c2ccccc2Br)cc1,-15%,1%,6%,-2,-3%
O=C(CC1OC(=O)c2ccccc21)Nc1ccccc1N1CCOCC1 (stereo not given),-1%,-2%,-9%,-1,-23%
Cc1cc(C)n(C(C)CC(=O)Nc2ccc(Cl)cc2C)n1 (stereo not given),-7%,x,x,x,x
C=CCNc1nc(Cl)nc(Nc2cc(Cl)ccc2OC)n1,u,0%,21µM*,-8,1%
Cc1ccc(C)c(CN2C(=O)c3ccccc3S(=O)(=O)c3ccc(C(=O)N4CCCCC4)cc32)c1,5%,x,x,x,x
CC(=O)Nc1ccc(NC(=O)CSc2cn(CC(=O)N(C(C)C)C(C)C)c3ccccc23)cc1,-18%,x,x,x,x
